The whole screen tested about 340,000 compounds, of which about 1,000 (0.29%) were called active. Only a sample is shown. Potency and affinity values are given separately. Unmarked numbers belong to inactive results. Rule as the data show it: inconclusive = inhibition above about 27% without an active follow-up result; inactive = below that.

This test in a line: NS1A inhibition, H1N1 influenza, cell based functional assay (AID 504329). As to conditions: percent inhibition, at 12.5 µM, stronger effect = higher value.
By inhibition is commonly meant the relative decrease from the control value, in per cent. Regarding `CSc1ccc(CN(C)CC(=O)Nc2c(F)cccc2F)cc1`, the inhibition was 4.59%.
To `CC(C)c1ccc(NC(=O)C2=NNC(=O)CC2)cc1` belongs 8.16%.
Regarding `O=C(CCCCC(=O)OCC1CCCO1)OCC1CCCO1` (stereo unspecified), the inhibition was -25.2%.
To `O=C1COc2ccccc2N1Cc1ccc(Cl)cc1` belongs -6.96%.
On to `Cc1c[n+](C)ccc1CC1C([N+](=O)[O-])=C[N-]c2ncnn21` (stereo unspecified), for which the inhibition is -6.38%.
To `O=C(Cc1ccc(O)cc1)NCCNC(=S)NCc1ccccc1` belongs -12.1%.
To `O=Cc1c(-c2ccccc2)cc2oc3ccccc3cc1-2` belongs 10.8%.
To `O=c1oc2ccccc2cc1-c1ccccc1` belongs -7.16%; to `CCOc1ccc(NC(=O)NCc2ccccn2)cc1`, -5.82%.
For the molecule `S=C(NCc1ccccn1)Nc1ccccc1Cl`, the inhibition is -10.4%.
As for `O=C(Cc1ccccn1)Nc1ccccc1`, the inhibition is -8.73%.
Regarding `Cc1ccc(NC(=O)C(NCc2ccccn2)c2ccccc2)cc1` (stereo unspecified), the inhibition is -1%.
For the molecule `O=C(NCc1ccccn1)Nc1ccccc1Cl`, the inhibition was -1.88%.
To `CCOc1ccc(NC(=O)CC(c2ccccc2)c2ccc(F)cc2)cc1` (stereo unspecified) belongs -2.67%; to `Cc1cc(C)cc(NC(=O)c2ccc(S(=O)(=O)C(F)F)cc2)c1`, 15.2%.
Next, `COC(=O)C(C)Sc1ccc2nnc(-c3ccccc3)n2n1` (stereo unspecified): 0.68%.
To `COc1ccc(NS(=O)(=O)c2ccc3oc(SCc4ccc(F)cc4)nc3c2)cc1` belongs -1.81%.
In the case of `O=C(O)c1cc(-c2cccs2)nn1-c1cccc(Cl)c1`, the inhibition was -3.66%.
In the case of `CC(C)CCNC(=O)CSc1nnc(-c2ccc(S(=O)(=O)N3CCCC3)cc2)n1C`, the inhibition is 1.62%.
Next, `O=C(CSc1n[nH]c(-c2cccs2)n1)NCCc1ccccc1`: -3.95%.
As to `COCCN=c1scc(-c2ccco2)n1/N=C/c1ccc(O)c(O)c1O`, the inhibition was 13.4%.
To `CN=c1scc(-c2cccs2)n1/N=C/c1ccc(O)c(O)c1O` belongs 28.1%.
For the molecule `Cc1ccc(S(=O)(=O)N2CCN(C(=O)C3CCCC3)CC2)cc1C`, the inhibition is -7.76%.
Next, `CCCCC(=O)NC(c1ccc(C(C)C)cc1)c1ccc2cccnc2c1O` (stereo unspecified): -9.31%; `CCCCC(=O)NC(c1ccccc1)c1ccc2cccnc2c1O` (stereo unspecified): 17.1%; `CCCC(=O)NC(c1ccc(Cl)cc1)c1ccc2cccnc2c1O` (stereo unspecified): -7.24%.
To `CCCC(=O)NC(c1ccc(C(C)C)cc1)c1ccc2cccnc2c1O` (stereo unspecified) belongs -11.7%; to `CCCC(=O)NC(c1ccc(C)cc1)c1ccc2cccnc2c1O` (stereo unspecified), 4.97%.
Next, `CCCCC(=O)NC(c1ccc(N(CC)CC)cc1)c1ccc2cccnc2c1O` (stereo unspecified): 11.6%; `CCc1cc(C(=O)N2CCCC(C(=O)c3ccc(Oc4ccccc4)cc3)C2)n(C)n1` (stereo unspecified): -0.31%.
For the molecule `COc1ccc(NC(=O)c2ccc(NC(=O)CN(C)CC(=O)Nc3c(C)cccc3C)cc2)cc1`, the inhibition was -7.57%.
On to `C/C=C\C=C\C(=O)N1CC2(CC(c3cccc(NC(=O)CC(c4ccccc4)c4ccccc4)c3)=NO2)C[C@H]1C(N)=O` (stereo partly specified), for which the inhibition was 2.26%.
For the molecule `COCCCNC(=O)c1cc(=O)n(Cc2ccc(Cl)cc2)c2ccccc12`, the inhibition was 6.81%.
On to `CCCCCc1cc(=O)oc2c(C(CCN3CCN(c4ccccc4)CC3)c3ccc(N(C)C)cc3)c(OC)cc(OC)c12` (stereo unspecified), for which the inhibition was -11.8%.
To `CCCCCc1cc(=O)oc2c(C(CCN(CC)CC)c3ccc(OC)cc3)c(OC)cc(OC)c12` (stereo unspecified) belongs 5.11%.
To `CCCCCc1cc(=O)oc2c(C(CCN3CCCC(C)C3)c3ccc4c(c3)OCO4)c(OC)cc(OC)c12` (stereo unspecified) belongs 16.4%.
In the case of `CCCCCc1cc(=O)oc2c(C(CCN(CC)CC)c3cc(OC)c(OC)c(OC)c3)c(OC)cc(OC)c12` (stereo unspecified), the inhibition is 9.43%.
Turning to `CCCCCc1cc(=O)oc2c(C(CCN3CCCCC3)c3ccc(OC)cc3)c(OC)cc(OC)c12` (stereo unspecified), the inhibition was 18.7%.
To `CCCCCc1cc(=O)oc2c(C(CCN3CCCC(C)C3)c3ccc(OC)cc3)c(OC)cc(OC)c12` (stereo unspecified) belongs 8.01%.
To `Nc1nnc(SCC(=O)NCCNC(=O)CSc2nnc(N)s2)s1` belongs -11.3%; to `Cc1noc(-c2ccc(Cl)cc2)c1C(=O)O/N=C(\N)c1ccc(C(C)(C)C)cc1`, 12.5%; to `O=C(CN1CCCCC1)N=Nc1c(O)[nH]c2ccccc12`, -8.88%.
Next, `Cc1ccc(-c2nnc(N3CCCCC3)c3ccccc23)cc1S(=O)(=O)N(C)C`: -3.68%; `CS(=O)(=O)Oc1ccc2c(c1)O/C(=C\c1cccc([N+](=O)[O-])c1)C2=O`: 7.03%; `CS(=O)(=O)c1ccc(S(=O)CC(=O)OCc2ccccc2)c([N+](=O)[O-])c1` (stereo unspecified): 11.4%.
As to `COc1ccccc1OCCOC(=O)Nc1ccccc1`, the inhibition is -11.2%.
Next, `COc1cc(/C=C2/C(=O)N(c3ccc(C(=O)O)cc3)N=C2C)cc(OC)c1O`: 13.2%; `COc1cc(/C=C2\C(=O)N(c3ccc(NC(C)=O)cc3)N=C2c2ccccc2)ccc1O`: 12.5%.
To `COc1cc(/C=C2/C(=O)N(c3ccc(Br)cc3)N=C2C)cc(OC)c1OC` belongs 3.78%.
Consider `O=C1/C(=C\c2ccc(O)c(O)c2)C(c2ccccc2)=NN1c1ccccc1`, for which the inhibition is 23.5%.
In the case of `CCOC(=O)C1CCC(CN(Cc2ccccc2)S(=O)(=O)c2ccc([N+](=O)[O-])cc2)CC1` (stereo unspecified), the inhibition is 6.67%.
To `CCOC(=O)c1ccc(COc2ccc(C(C)C)cc2)o1` belongs -6.49%.
Next, `O=C1CSC(=S)N1N=Cc1cccc2ccccc12`: 13.2%; `COc1ccccc1C=NN1C(=O)CSC1=S`: 1.86%.
To `CCOc1cccc(/C=N/N=C/c2cccc(OCC)c2O)c1O` belongs -10.6%.
Turning to `CCOc1cccc(/C=N/N2C(C)CCCC2C)c1O` (stereo unspecified), the inhibition is -10.1%.
Take `Cc1ccccc1/C=N/N1C(=O)CSC1=S`: the inhibition was -0.54%.
On to `O=C1CSC(=S)N1/N=C/c1ccc(O)c(O)c1O`, for which the inhibition was -1.09%.
Next, `CC(=O)O[C@H]1[C@H](O)[C@H](Oc2c(O)c(C)c3c4c2[C@@H](C)CC[C@@H]4[C@@H](C)C[C@H]3C=C(C)C)O[C@@H](C)[C@H]1O`: 4.02%.
To `COc1ccc(-c2nc3ccccc3c(=O)n2CC(C)C)cc1` belongs -17.7%; to `CCN1C(=NCCCOC(C)C)N[C@@H](CCc2ccccc2)[C@H](C(=O)NCCCOC(C)C)[C@H]1C`, 7.63%.
Next, `COc1ccc(OC)c(C(=O)N(C)C2CCCN(Cc3ccccc3F)C2)c1` (stereo unspecified): 2.52%; `COC(=O)C1=C(c2c(C)noc2C)C[C@@H]2CC[C@H]1N2C(=O)NCCCOC(C)C`: -1.03%; `COC(=O)C1CCN(C(=O)/C=C/c2ccc(OC)cc2)CC1`: 1.45%.
Consider `CCOc1ccccc1OCCCC(=O)ON=C(N)c1ccccc1`, for which the inhibition is -17.2%.
To `COc1ccc(-c2c(NC(=O)c3ccco3)oc3ccccc3c2=O)cc1OC` belongs 9.22%; to `CCOc1ccccc1C(=S)NC1CCCCC1`, -0.78%; to `CCOc1ccccc1OCCNC1CCCC1`, -3.47%.
To `CC(C)C[C@@H]1CN=C(N)N1C[C@@H]1CCCN1C[C@@H](C(C)C)N1C[C@@H](Cc2ccccc2)N(CCCC2CCCC2)C1=N` belongs 0.6%; to `CCOc1ccc(S(=O)(=O)Nc2ccc(C(=O)NCC(C)(C)N3CCOCC3)cc2)cc1`, -9.51%.
Next, `O=C(O)c1cc(S(=O)(=O)Nc2ccccc2C(=O)O)ccc1O`: -2.33%.
As to `O=C(O)c1cc(S(=O)(=O)O)ccc1O`, the inhibition was -4.88%.
To `O=C(NNC(=O)c1cc(-c2cccc(Br)c2)nc2ccccc12)c1csc(N2CCOCC2)n1` belongs -7.9%; to `COc1cc([N+](=O)[O-])cc(/C=N/NC(=O)c2cccnc2)c1O`, -13.7%; to `COc1cc([N+](=O)[O-])cc(/C=N/NC(=O)c2cncc(Br)c2)c1O`, -13.3%.
Next, `O=C(N/N=C/c1cc2c(cc1Cl)OCO2)c1ccncc1`: -1.41%; `Cc1cc(C)nc(N/N=C/c2cc(Br)ccc2O)n1`: 8.15%.
Next, `COc1cc(/C=N/NC(=O)c2ccc(C)nc2)cc([N+](=O)[O-])c1O`: -21.2%; `COc1cc([N+](=O)[O-])cc(/C=N/NC(=O)c2ccc(NC(=O)c3ccc(C)cc3)cc2)c1O`: -0.59%.
In the case of `Oc1ccc(Br)cc1/C=N/Nc1ncc(-c2ccccc2)cn1`, the inhibition is -1.12%.
In the case of `O=C(N/N=C/c1ccncc1)c1ccncc1`, the inhibition was 0.03%.
Next, `Cc1ccc([N+](=O)[O-])cc1S(=O)(=O)Nc1ccc(OCC(=O)N2CCOCC2)cc1`: -6.07%; `COC(=O)c1ccccc1S(=O)(=O)NC(=O)c1ccccc1`: -2.87%.
Next, `CCOC(=O)C1CCN(CCC(=O)Nc2ccc(Br)cc2)CC1`: -10.6%.
Next, `CC(Sc1nnc2ccccn12)C(N)=O` (stereo unspecified): 7.97%.
In the case of `Cc1ccc(S(=O)(=O)Nc2ccccc2C(=O)N2CCCCC2)cc1`, the inhibition is -16.7%.
To `COc1ccc(C(=O)Nc2cccc(C)n2)cc1S(=O)(=O)N1CCCc2ccccc21` belongs 8.43%.
As for `CC(C)(C)OC(=O)N1C[C@H](O)C[C@H]1C(=O)OCC(=O)c1ccc([N+](=O)[O-])cc1`, the inhibition is 9.24%.
For the molecule `CN(CC(=O)Nc1ccc(Cl)c(S(=O)(=O)N2CCOCC2)c1)C(=O)c1cccs1`, the inhibition is -3.85%.
To `Cc1cnc(C)c(N2CCN(Cc3cn(C)nc3-c3cccc(Cl)c3)CC2)n1` belongs -9.06%; to `COC(=O)C(C(=O)OC)[C@@H]1C=C[C@H](C[N+](=O)[O-])N(C(C)=O)C1`, -12.3%.

For the origin of these results see PubChem BioAssay AID504329 (Southern Research Specialized Biocontainment Screening …, 2011).
